Compound activity as filed in PubChem.
BAZ2B block: inhibitors of human BAZ2B bromodomain; Q9UIF8; AlphaScreen BAZ2B-H3K14Ac peptide displacement; Potency, µM (titrated, usually from 114 µM), without a hit: at the highest dose activity change, negative = inhibition, hits mostly inhibitors; 4.4% of 360,000 active; AID 504333; further: on the % scale 0 is the no-effect control and ±100 the full control effect; nearly all actives have a fitted effect of over 60% in size
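Protein-peptide AlphaScreen: BAZ2B 50 nM, b-H3K14Ac 50 nM, 1x PBS pH 7.4 + 0.01% Tween-20. Preincubation 30 min RT; cpd 30 min RT (top 110 uM); beads 20 min RT, light-protected.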
HP1b binding inh: HP1-beta chromodomain-methylated histone interaction inhibition | 0.56% of 390,000 active | AlphaScreen HP1-beta / biotin-H3K9me3 peptide binding | Potency, µM (highest dose often 114 µM), for inactives: at the highest dose activity change, negative = inhibition, usual class: inhibitors | P83916; further: nearly all actives have a fitted effect of over 70% in size
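HP1-beta protein (50 nM final) preincubated 30 min at room temperature with biotinylated H3(1-18)K9me3 peptide (50 nM) in PBS pH 7.4, 0.01% Tween-20, then compound added for 30 min. AlphaScreen streptavidin donor/nickel chelate acceptor beads (10 ug/mL final), 30 min dark, luminescence read.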
JMJD2A Tudor: blocks the human JMJD2A Tudor domain | AID 504339 | O75164 | AlphaScreen JMJD2A-Tudor / H3K4me3 peptide binding | 4.4% of 390,000 active | Potency, µM (highest dose often 114 µM), for the others: at the highest dose activity change, negative = inhibition, hits mostly inhibitors; further: on the % scale 0 is the no-effect control and ±100 the full control effect; nearly all actives have a fitted effect of over 50% in size
Target sequence (O75164 whole entry, looked up, the tested form may be a part): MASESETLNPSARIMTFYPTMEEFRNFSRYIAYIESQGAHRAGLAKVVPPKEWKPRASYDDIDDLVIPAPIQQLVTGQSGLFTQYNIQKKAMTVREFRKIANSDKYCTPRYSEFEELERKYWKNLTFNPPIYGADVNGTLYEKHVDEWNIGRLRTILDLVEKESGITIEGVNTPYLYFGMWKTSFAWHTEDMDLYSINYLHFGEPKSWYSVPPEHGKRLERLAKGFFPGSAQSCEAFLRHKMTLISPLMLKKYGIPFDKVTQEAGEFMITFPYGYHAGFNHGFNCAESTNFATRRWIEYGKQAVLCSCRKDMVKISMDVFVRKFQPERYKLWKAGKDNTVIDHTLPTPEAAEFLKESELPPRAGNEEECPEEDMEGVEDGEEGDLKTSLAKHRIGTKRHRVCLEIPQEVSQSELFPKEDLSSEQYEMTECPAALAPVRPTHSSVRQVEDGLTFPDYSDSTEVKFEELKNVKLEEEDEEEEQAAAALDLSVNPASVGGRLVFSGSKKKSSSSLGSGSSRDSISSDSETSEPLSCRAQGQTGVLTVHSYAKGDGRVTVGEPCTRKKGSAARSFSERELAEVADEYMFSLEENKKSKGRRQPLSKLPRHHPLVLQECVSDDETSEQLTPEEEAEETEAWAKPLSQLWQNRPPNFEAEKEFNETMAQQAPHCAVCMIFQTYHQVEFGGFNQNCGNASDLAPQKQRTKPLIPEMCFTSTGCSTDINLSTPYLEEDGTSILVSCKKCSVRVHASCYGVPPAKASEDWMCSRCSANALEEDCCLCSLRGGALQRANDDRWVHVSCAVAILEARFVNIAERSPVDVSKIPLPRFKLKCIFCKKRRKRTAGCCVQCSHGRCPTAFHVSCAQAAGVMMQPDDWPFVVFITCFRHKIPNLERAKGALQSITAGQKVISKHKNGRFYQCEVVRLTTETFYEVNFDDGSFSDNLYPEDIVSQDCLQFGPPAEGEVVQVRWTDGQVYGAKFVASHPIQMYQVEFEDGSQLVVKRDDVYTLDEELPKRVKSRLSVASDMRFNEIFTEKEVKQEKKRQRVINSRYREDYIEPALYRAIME
Sfp inh: blocks B. subtilis Sfp PPTase activity | Q9F4F7 | Biochemical Sfp PPTase activity, qHTS | Potency, µM, for inactives: largest response in the series, negative = inhibition, usual class: inhibitors | 3.5% of 310,000 active | AID 1490;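 further: the enzyme is Sfp with the accession as filed and its product quenches rhodamine fluorescence; 0% = enzyme reaction without inhibitor and -100% = no enzyme wells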
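Sfp 15 nM + cpd, 15 min RT; start w/ rhodamine-CoA 5 uM, BHQ-2-YbbR 12.5 uM (final); 50 mM Hepes pH 7.6, 10 mM MgCl2, 0.01% NP-40, 0.01% BSA; read 525/598 nm at 0 and 30 min.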
G9a block: blocks human histone lysine methyltransferase G9a | AID 504332 | Potency, µM (highest dose often 102 µM), for inactives: at the highest dose activity, negative = inhibition, most hits filed as inhibitors | G9a H3K9 monomethylation, AlphaScreen, 2 h | 8.8% of 350,000 active; further: on the % scale 0 is the no-effect control and ±100 the full control effect; nearly all actives have a fitted effect of over 75% in size
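Chemiluminescent proximity detection of H3K9 monomethylation, read after 10 min bead incubation in the dark. Reaction: 20 nM G9a, 500 nM biotin-H3K9 peptide, 20 uM SAM cofactor, 2 h, room temperature, following 15 min enzyme-compound preincubation.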
* marks the source's active call; other numbers are inactive results; ? = inconclusive; / = no result shown; [ ] = dose if it differs, or a comment. An excerpt weighted towards active compounds, which were near 12% of everything screened. The call rests on the fitted dose curve; in most records, active means well fitted curve in the direction sought with a large enough effect; inconclusive means small, poorly fitted or top-dose-only effect, or another doubt; inactive means no such curve, though single readings can be large; an effect the other way counts as inactive or inconclusive. Potency means the concentration at half of the fitted maximal effect.

SMILES	BAZ2B block	HP1b binding inh	JMJD2A Tudor	Sfp inh	G9a block
OC1(c2ccccc2)CNCCc2ccccc21 (stereo not given)	10.6%	42.0%	1.3%	-10.6%	13.5%
CC1CCCCC1NC(=O)CCCn1c(=S)[nH]c2ccsc2c1=O (stereo not given)	-0.8%	53.0%	-11.0%	-0.8%	31.6µM*
CC(C)=CCC/C(C)=C/CO/N=C1/C[C@@H](O)[C@@H](O)[C@@H]2[C@@H]3C(=O)N(Cc4ccc5c(c4)OCO5)C(=O)[C@H]3CC[C@H]12	/	/	/	17.5%	/
COc1cc(NC(=O)c2nn(-c3ccc(F)cc3)c(=O)n(C)c2=O)cc(OC)c1OC	0.0%	23.7%[57 µM]	-21.4%	/	13.7%[59 µM]
Cc1nn(-c2ccccc2)c2[nH]c(=O)c(CNc3ccc4c(c3)OCCO4)cc12	35.5µM*	-35.8%	?	22.4%	11.2µM*
CSc1nnc(N2C(=O)C(O)=C(C(=O)c3ccco3)C2c2cccc(Cl)c2)s1 (stereo not given)	79.4µM*	32.9%	?	6.31µM*	/
Cc1ccc(O)c(CNc2cnc3ccccc3c2)c1	?	28.8%	-11.1%	4.9%	8.0%
CCOC(=O)c1[nH]c(C)c(/C(O)=C2\C(=O)C(=O)N(CCN3CCOCC3)C2c2ccco2)c1C (stereo not given)	?	19.8%	-14.0%	0.5%	39.8µM*
CCOc1ccccc1NC(=O)COC(=O)c1cc(C)oc1C	/	35.8%	-8.2%	/	/
COC(=O)/C=C1\OC(c2ccccc2)=CC1=O	?	/	/	20µM*	3.98µM*
CC(=O)c1cccc(N=Nc2c(-c3ccccc3)[nH]n(-c3ccccc3)c2=O)c1	5.01µM*	14.1µM*	?	?	/
CSC1=NCCN1S(=O)(=O)c1ccc(Cl)cc1	1.6%	15.8%	-15.2%	11.9%	3.3%
O=C(NC1CCCCCC1)c1ccc(CS(=O)c2ccc(Br)cc2)o1 (stereo not given)	/	14.9%	-7.3%	/	-32.9%[59 µM]
C(=N\NC1=Nc2cccc3cccc1c23)/c1ccccc1	?	-11.2%	-29.3%	?	-4.7%[59 µM]
O=[N+]([O-])c1cc(CN2CCCC2)ccc1Sc1ccc(Cl)cc1	39.8µM*	39.8µM*	35.5µM*	2.5%	35.5µM*
CCN1/C(=C/c2ccc3cc(C)cc(C)c3[n+]2CC)Sc2cc(C)ccc21	?	?	15.8µM*	10µM*	15.8µM*
O=C(Nc1nc(-c2ccc(F)cc2)cs1)c1cccc(N2C(=O)CCC2=O)c1	-23.8%	16.1%	-14.6%	2.5%	-1.4%
CSc1nc(-c2ccccc2)nc(N)c1C(C)=O	-2.8%	/	/	-7.2%	?
O=c1c2cccc3c2c(nn1-c1ccccc1)-c1ccccc1-3	0.0%	52.9%	-9.8%	-5.4%	19.1%[59 µM]
FC(F)(F)c1ccccc1CN1CCCC(N2CCN(c3ccccc3)CC2)C1 (stereo not given)	?	12.0%	-33.3%	12.8%	/
COc1ccc(NC(=O)C2C3C=CC4(O3)C2C(=O)N(CCN2CCCCC2)C4C(=O)NC2CCCCC2)cc1 (stereo not given)	4.7%	5.2%	-12.7%	1.2%	24.4%
CC(C)(C)c1nn2cnnc2n(/N=C/c2cccc3ccccc23)c1=O	-4.0%	26.3%	-19.3%	-1.3%	-13.6%
O=C(Nc1ccccn1)C12CC3CC(C1)CC(C(=O)Nc1ccccn1)(C3)C2	?	53.8%	-4.6%[57.1 µM]	19.9%	-46.6%
Cc1ccc(OCCN2CCN(C)CC2)c([N+](=O)[O-])c1	50.1µM*	-45.0%	3.55µM*	?	2.51µM*
COc1ccc(/C(C)=N/Nc2nc3ccccc3nc2C)cc1OC	?	4.6%	-35.7%	0.1%	-5.1%
SMILES	BAZ2B block	HP1b binding inh	JMJD2A Tudor	Sfp inh	G9a block
O=C(CC1C(=O)NCCN1Cc1ccc(-c2ccccc2)cc1)NCCOc1cccnc1 (stereo not given)	-9.2%	11.3%	-27.7%	-13.9%	50.1µM*
O=C(Cc1ccccc1[N+](=O)[O-])NCc1ccc2c(c1)OCO2	1.8%	14.6%	-6.6%	9.3%	?
Cc1ccc(CNC(=O)C2=CCN(S(=O)(=O)c3ccc(C)cc3)CC2)cc1	2.5%	/	/	-13.8%	31.6µM*
Nc1cccc2nsnc12	-4.6%	-7.2%	-15.4%	-22.4%	11.2µM*
CCOC(=O)n1cc(-c2cnc(CNC(=O)C(C)(c3ccccc3)c3ccccc3)o2)c2ccccc21	-31.4%	2.4%	?	0.2%	44.7µM*
c1ccc(C2CNCCc3ccccc32)cc1 (stereo not given)	-10.3%	22.3%	-6.5%	5.6%	-2.3%
Cc1ccc(-c2ccc(=O)n(C(C)C(=O)Nc3ccccc3Cl)n2)cc1C (stereo not given)	-21.8%	17.3%	-7.6%	/	-4.8%[59 µM]
CCOC(=O)C1CCN(C(=O)CSCc2nc(-c3ccc(OCC)cc3)oc2C)CC1	-7.8%	-1.6%	-25.1%	15.7%	-13.2%[59 µM]
OC(c1ccccn1)(c1ccccn1)c1ccccn1	22.4µM*	36.8%	56.2µM*	?	-6.9%[59 µM]
Cc1cccc(N2CC(C(=O)Nc3nnc(SCCC4OCCO4)s3)CC2=O)c1 (stereo not given)	-24.7%	-8.2%	?	-24.5%	22.4µM*
O=C(CN1C(=O)c2ccc([N+](=O)[O-])cc2C1=O)Nc1nccs1	-32.1%	12.5%	-13.7%	-26.6%	50.1µM*
CC(C)Oc1ccc(CN2CCc3nc(Nc4ccc5c(c4)OCCO5)ncc3C2)cc1	31.6µM*	-16.8%	31.6µM*	/	-26.1%[12.7 µM]
CCNC(=S)/N=C(/Nc1ccccc1)Nc1nc(C)cc(C)n1	?	2.1%	-23.8%	4.47µM*	/
COc1ccc(S(=O)(=O)N2CCCC2C(=O)Nc2nnc(-c3cccnc3)s2)cc1 (stereo not given)	-8.0%	-25.8%	-26.2%	-7.1%	3.55µM*
O=C(NNc1nc2ccc(F)cc2s1)c1cccc(F)c1	7.4%	24.1%	-15.2%	-5.6%	?
COc1ccc(C(CNC(=O)C(Cc2ccccc2)NC(N)=O)N(C)C)cc1 (stereo not given)	-14.6%	27.6%	-9.7%	6.8%	39.8µM*
CCOC(=O)c1cc2c(ccn2C)n1Cc1ccc(Cl)cc1	50.1µM*	-21.9%	56.2µM*	-11.5%	50.1µM*
COc1ccc(OC)c(/C=C2\SC(=S)N(NS(=O)(=O)c3ccc(C)cc3)C2=O)c1	?	?	50.1µM*	11.1%	5.3%[2.33 µM]
O=[N+]([O-])c1ccccc1CNC1CCCc2ccccc21 (stereo not given)	56.2µM*	?	28.2µM*	-20.4%	?
COc1ccccc1C(=O)NNC(=O)C(=O)N1CCCCC1	?	17.6%	?	-14.1%	/
Cc1[nH]c2ccccc2c1/C=N/NC(=O)c1ccccc1	-4.8%	35.9%	-13.4%	-2.9%	14.6%
COc1ccc(OCc2n[nH]c(=S)o2)cc1	-27.9%	2.8%	?	-21.0%	?
CCOC(=O)C1=NOC2C3CC(C12)C1C(=O)N(CCc2ccc(OC)c(OC)c2)C(=O)C31 (stereo not given)	?	?	35.5µM*	9.3%	/
O=C(N/N=C/c1cccc2nccnc12)c1ccccc1O	28.2µM*	60.9%	-13.2%[11.4 µM]	?	13.2%
Cc1ccc(OCCCNC2CCCC2)cc1	?	-19.5%	22.4µM*	6.5%	12.6µM*
